Neddylation inh – blocks human cullin neddylation; TR-FRET cullin neddylation, biochemical; calls only at 25 µM; actives 0.58% (n = 360,000); AID 651699; in the data active means inhibition above about 36%
Target sequence (P61081 whole entry, looked up): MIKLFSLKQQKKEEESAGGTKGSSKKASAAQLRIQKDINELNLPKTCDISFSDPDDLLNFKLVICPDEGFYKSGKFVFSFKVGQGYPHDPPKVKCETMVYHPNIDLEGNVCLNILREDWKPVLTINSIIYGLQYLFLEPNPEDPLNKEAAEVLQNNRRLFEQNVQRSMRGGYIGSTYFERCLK
Target sequence (Q13564 whole entry, looked up): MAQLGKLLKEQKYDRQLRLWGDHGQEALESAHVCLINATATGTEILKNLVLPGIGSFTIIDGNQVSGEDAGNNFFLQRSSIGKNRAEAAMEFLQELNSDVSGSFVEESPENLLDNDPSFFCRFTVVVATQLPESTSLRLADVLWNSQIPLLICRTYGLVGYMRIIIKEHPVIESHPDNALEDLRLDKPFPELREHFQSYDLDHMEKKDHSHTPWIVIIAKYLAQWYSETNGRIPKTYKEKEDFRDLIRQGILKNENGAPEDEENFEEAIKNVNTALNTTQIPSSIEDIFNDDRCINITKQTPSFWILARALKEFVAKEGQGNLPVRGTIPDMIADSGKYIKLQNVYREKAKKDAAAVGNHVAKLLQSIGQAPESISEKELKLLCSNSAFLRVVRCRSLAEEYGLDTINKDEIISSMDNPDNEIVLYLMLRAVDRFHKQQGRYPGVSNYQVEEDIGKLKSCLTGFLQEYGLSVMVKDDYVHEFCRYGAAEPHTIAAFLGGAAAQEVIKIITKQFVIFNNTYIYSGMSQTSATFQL
PfGluPho inh – PfG6PD (Plasmodium falciparum) enzyme inhibition. PfGluPho enzyme, NADPH resazurin-diaphorase fluorescence. inhibition, % at 20 µM. actives 0.78% (n = 350,000). AID 504690;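 active means inhibition reaching at least a set limit at 20 µM in the primary screen, cut at about 59% in these data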;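 further: 0% = DMSO wells with substrate and 100% = DMSO wells lacking glucose-6-phosphate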
FAS-TE inh – inhibitors of human fatty acid synthase thioesterase domain. P49327. inhibition, % at 15 µM. actives 0.67% (n = 360,000). recombinant FAS-TE, OMFH fluorogenic substrate, fluorescence endpoint;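 active means compounds whose normalised, plate-corrected inhibition of enzyme fluorescence in the single-dose primary screen is 50% or more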;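 further: 0% = DMSO with enzyme and 100% = substrate without enzyme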
proKLK7 act – proKLK7 (human) activation, primary screen; AID 652039; P49862; actives 0.9% (n = 370,000); activation, % at 7 µM; purified proKLK7, EDANS-DABCYL substrate fluorescence; 100% is mature enzyme control, 0% vehicle;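 active means activation above the mean of all tested compounds plus 3 SD, computed per campaign excluding outliers beyond control limits, cut at about 13% in these data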
KLK7 act conf – proKLK7 activation, confirmation; purified proKLK7, EDANS-DABCYL substrate fluorescence; scaled: vehicle 0, mature enzyme 100; actives 68% (n = 3,200); activation, % at 7 µM; shares compounds with proKLK7 act; AID 686949;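 active means activation, as change over the incubation, above the mean of all tested compounds plus 3 SD, cut at about 13% in these data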
EDANS interfere – fluorescence interference counter-screen for KLK7 activators; shares compounds with proKLK7 act; EDANS-DABCYL substrate fluorescence interference, no enzyme, 4 h; solvent 0%, active enzyme control 100%; activation, % at 7 µM; actives 80% (n = 3,200); AID 686952;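 active means activation above the all-compound mean plus 3 SD, ignoring values outside control-based bounds, cut at about 4.8% in these data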;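 further: value is the 4 h activation minus the activation read at time zero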
The depositor's hits bear a star; i = inactive; / = no result shown. The list is not random: actives were taken first. Their share in the collection is about 2.7%.

SMILES	Neddylation inh	PfGluPho inh	FAS-TE inh	proKLK7 act	KLK7 act conf	EDANS interfere
COc1ccc(OC)c(C(c2c(O)nc(SC)[nH]c2=O)c2c(O)nc(SC)[nH]c2=O)c1	i	-12	-2	13*	15*	15*
COc1ccc(C2C=C(c3ccccc3)Nc3ncnn32)cc1 (stereo unspecified)	/	-26	-2	52*	71*	74*
CC[C@]12c3[nH]c4cc(-c5ccco5)ccc4c3CCN1C(=O)[C@@H](CC(=O)NCCC1=CCCCC1)C[C@@H]2C(=O)N1CCN(C(=O)C2CC2)CC1	/	21	4	30*	14*	17*
OCc1ccc(-c2cncc3nccn23)cc1	/	/	-9	23*	27*	27*
O=C(c1ccncc1)N1CC[C@H]2[C@H](CCCN2Cc2cc(F)cc(F)c2)C1	/	/	/	0	/	/
Nc1ccc(-c2nc3ncccc3o2)cc1	/	21	-4	39*	58*	71*
O=C1c2ccccc2NC(c2ccccc2)N1c1ccc(O)cc1 (stereo unspecified)	i	-13	1	4	/	/
O=C(CN1C(=O)NC2(CCCCC2)C1=O)Oc1ccc2ccc(=O)oc2c1	/	24	4	127*	62*	65*
COC(=O)[C@]12C[C@H](CC(=O)NCc3cccs3)C(=O)N(Cc3ccco3)C1=C[C@H](C(C)(C)C)O[C@@H]2C	/	/	/	1	/	/
Cc1cccc(Cn2cc(COC(=O)NCC(C)C)nn2)c1	/	/	/	0	/	/
CCN(CC)C(=O)CSc1nc2c(sc(=S)n2-c2ccccc2)c(=O)n1-c1ccc(OC)c(OC)c1	i	-3	5	0	/	/
O=C(CN1CCCC1)Nc1ccc(-c2nc3cc(NC(=O)CN4CCCC4)ccc3o2)cc1	/	1	-4	58*	-20	-27
COc1cc2cc(C(=O)N/N=C/c3ccccc3Cl)[nH]c2cc1OC	/	5	7	2	/	/
COc1ccc(N(C)C(=S)Nc2ccc3nc(C)c(C)nc3c2)cc1	i	26	-2	14*	12	15*
COc1ccc(/C=N/Nc2snc(SC)c2C#N)cc1OC	i	1	-4	16*	-14	-10
Cc1cc(=O)oc2cc(NC(=O)c3ccccc3Cl)ccc12	/	2	0	13*	12	12*
COCC(=O)Nc1nc(-c2ccc([N+](=O)[O-])cc2)cs1	i	-2	11	109*	-2	-2
CC(=O)Nc1ccc(S(=O)(=O)NCCc2cn3nc(C)c(C)nc3n2)cc1	/	-9	-2	16*	62*	55*
O=C(Nc1nc2n(n1)C(c1ccccc1)CC(c1ccc(Cl)cc1)N2)c1ccco1 (stereo unspecified)	i	25	5	1	/	/
CC(C)OC(=O)CC(=O)CSc1nc2c(cc1C#N)CCCCCC2	/	-31	16	18*	70*	77*
COc1ccc(-c2cc(C(=O)NCC3CCCO3)c3cc(C)ccc3n2)cc1 (stereo unspecified)	/	13	-7	25*	-40	-36
O=c1oc2c(CN3CCCCC3)c(O)ccc2cc1-c1nc2ccccc2[nH]1	/	-16	-13	5	/	/
N#CCSc1ccc2nc(-c3ccccc3)cn2n1	/	54	-7	16*	32*	32*
CCOC(=O)CC[C@@H]1CC[C@]2(CCCN(C(=O)c3ccc4ccccc4n3)C2)O1	/	/	/	0	/	/
O=C(Nc1cccnc1)c1cccc(S(=O)(=O)Nc2ccccc2F)c1	i	3	-4	-1	/	/
SMILES	Neddylation inh	PfGluPho inh	FAS-TE inh	proKLK7 act	KLK7 act conf	EDANS interfere
COc1cc(CNc2ccc3[nH]c(=O)[nH]c3c2)cc(Br)c1OCc1ccc(F)cc1	i	17	-4	-1	/	/
C[C@]12c3[nH]c4cc(-c5ccco5)ccc4c3CCN1C(=O)[C@@H](CC(=O)NCCN1CCOCC1)C[C@@H]2C(=O)N1CCOCC1	/	3	-10	52*	35*	51*
O=C1c2ccccc2NC2CCCCC12 (stereo unspecified)	i	8	-8	0	/	/
CCNC(=S)NNC(=O)c1ccccc1Cl	i	2	-9	0	/	/
COCCCn1c(C(=O)NCCN2CCOCC2)cc2c(=O)n3ccccc3nc21	/	2	-4	83*	72*	75*
Cn1c(=O)[nH]c(=O)c2c1nc(N1CCNCC1)n2Cc1ccccc1	i	5	-3	0	/	/
COc1ccccc1COC(=O)c1cccc(S(=O)(=O)N(C)Cc2ccccc2)c1	/	/	/	0	/	/
COc1ccc(N=C(N)NC(=O)OCc2ccccc2)cc1	/	/	/	0	/	/
COc1cc2c(cc1OC)CN(CC(O)c1ccccc1)CC2 (stereo unspecified)	/	-11	-2	96*	56*	74*
CCn1c(=O)c2cc(C(=O)NCCN(C)C)sc2c2ccccc21	/	10	-4	35*	0	6.0*
N#Cc1cc2c(nc1SCC(N)=O)CCCCC2	i	-1	-3	2	/	/
COC(CNC(=O)c1coc2nc3ccccc3nc12)OC	i	11	-1	47*	282*	269*
CC(C)CN1C=C2C(=O)C(C)(OC(=O)CCc3ccccc3)C(=O)C=C2C=C1c1ccc(C#N)cc1 (stereo unspecified)	i	58	0	3	/	/
Cc1cc(C)c(S(=O)(=O)NCc2ccccn2)cc1C	i	4	2	-1	/	/
COc1ccc(NC(=O)C2c3ccccc3OCC(=O)N2CC(F)(F)F)cc1 (stereo unspecified)	i	/	-7	0	/	/
CCC(C)NC(=O)c1cc(-c2cccs2)nc2ccccc12 (stereo unspecified)	/	-3	0	26*	-15	-27
CCn1cc(CNC(=O)CSc2nc(-c3ccc(OC)c(OC)c3)cc(C(F)(F)F)n2)c(C)n1	/	9	-7	21*	4	8.2*
O=C1c2ccccc2NC(c2cccnc2)N1c1ccccc1F (stereo unspecified)	/	4	-2	23*	40*	32*
O=C(O)c1cc(-c2ccc(Cl)s2)nc2ccccc12	/	7	-7	47*	36*	41*
O=C(c1cccs1)N1CC[C@H]2[C@H](CCCN2Cc2cc(F)cc(F)c2)C1	/	/	/	0	/	/
Nc1ccc2nc3n(c(=O)c2c1)CCC3	/	5	-13	17*	10	12*
CCOC(=O)c1[nH]c2cc3c(cc2c1NC(=O)CN1CCC2(CC1)OCCO2)OCO3	/	-10	-5	11	/	/
CCN1CCN(c2cc(C)c3cc(NC(=S)N4CC(C)CC(C)C4)ccc3n2)CC1 (stereo unspecified)	i	6	-2	14*	2	4
CNc1cncc(-c2ccccc2CO)n1	/	/	-7	26*	12	15*
Cc1cc(=O)oc2cc(NC(=O)c3c(Cl)cnn3C)ccc12	i	0	1	0	/	/
COC(=O)c1cc2c(ccc3ccccc32)oc1=O	/	-6	-1	65*	67*	74*
CCOC(=O)C1(C)C(=O)CC2c3nc4ccccc4cc3CN2C1=O (stereo unspecified)	i	11	-8	20*	2	2
O=C(CSc1nnc(-c2cccs2)o1)Nc1cccc2ccccc12	/	/	/	0	/	/
O=c1[nH]c2cc3c(cc2cc1CN(Cc1nnnn1CC1CCCO1)C1CCCC1)OCO3 (stereo unspecified)	/	2	-14	1	/	/
